# Source: PubChem BioAssay AID1053125 (Broad Institute, 2014)
# Measured potencies and affinities stand elsewhere. Activity calls are given as the source filed them.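 The calls were made as follows: active = viability loss whose fitted half-maximal concentration is at most twice the top valid tested dose; inconclusive = flat curve with 30 to 70% loss, or poor fit; inactive = the rest.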
# Experiment: HepG2 cell cytotoxicity, dose response, cytotoxicity control, ATP luminescence, cherry-pick, set 6 (AID 1053125);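 also: negative values mean loss of viability signal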
# Details: HepG2 viability, ATP luminescence (CellTiter-Glo), 72 h; series mostly up to 26 µM
row,SMILES,outcome
1,N#CC1=C(N)Oc2cc(O)ccc2C1c1ccc2c(c1)OCO2 (stereo not drawn),inactive
2,CC(C)OP(=O)(O)NC(=O)c1ccccc1,inactive
3,CC12CC(c3ccccc3O1)C(C(=O)OCc1ccccc1)C(=O)N2 (stereo not drawn),inactive
